Bioassay records as filed in PubChem BioAssay.
Dicer inh – blocks human Dicer maturation of pre-miR-21 | Q9UPY3 | cat-ELCCA pre-miR-21 Dicer processing, chemiluminescence; active compounds read high | z-score at 25 µM | actives 6% (n = 47,000) | AID 1347074; in the data active means z-score above about 3, passing the limit was not always enough;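 further: higher signal means more uncleaved substrate so more Dicer inhibition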
Hits are given with their value; . = inactive. The sample as a whole holds a higher share of hits than the screen did.

SMILES | Dicer inh
Cc1ccc(O)c(-c2cc(C(F)(F)F)[nH]n2)c1 | 4.1
C=CCNc1nc2c(c(=O)[nH]c(=O)n2C)n1CC | 3.2
CC1(C)Cc2c(sc(NC(=O)C(c3ccccc3)c3ccccc3)c2C#N)CO1 | 4.5
O=C(c1cnn2c1NC(c1ccc(F)cc1)CC2C(F)(F)F)N1CCCCC1 (stereo not given) | .
O=C(Oc1ccc2ccccc2c1)c1ccccc1O | .
O=C(Nc1ncc(Cc2ccc(F)cc2)s1)c1ccc(Br)cc1 | 4.1
Nc1nnc(-c2ccc(Cl)cc2)s1 | 8.7
Cc1ccc(C)n1-c1ccc(C(=O)NNS(=O)(=O)c2ccc(F)cc2F)cc1 | .
COc1ccc2oc(C(=O)c3ccc(Cl)c(C)c3)cc2c1 | .
CN(C)/C=C/C=c1/c(=O)c2cccc3cccc1c32 | 3.72
O=C(CN1C(=O)C2CCCCC2C1=O)N1CCN(c2ccc(F)cc2)CC1 (stereo not given) | 6.5
CCOC(=O)C(=CNNS(=O)(=O)c1ccc(C)cc1)C(=O)OCC | .
COc1ccc(C2SCC(=O)N2CCN2C(=O)CSC2c2ccc(OC)cc2)cc1 (stereo not given) | .
CSCCC1Oc2ccc(Cl)cc2C2CC(c3ccccc3O)=NN12 (stereo not given) | .
CC(=O)Oc1ccc2oc(C)c(C(=O)OC(C)C)c2c1 | .
Cc1ccc(C(=O)CSc2n[nH]c(-c3ccco3)n2)c(C)c1 | .
Cc1nc(N2CCCCC2)c(C#N)c(C)c1[N+](=O)[O-] | 4.49
CC(C)N(CCC#N)C(=O)Nc1ccccc1Cl | .
CCn1c(-c2ccccc2Cl)n[nH]c1=S | .
Cc1cc(N=CN(C)C)c2ccccc2n1 | .
COC(=O)Oc1ccc2c(=O)c(-c3ccccc3)coc2c1 | .
CC(=O)Oc1ccc2c(=O)c(Oc3ccc(Cl)cc3)c(C(F)(F)F)oc2c1 | .
CCOC(=O)c1c(N)n(-c2ccc3ccccc3c2)c2nc3ccccc3nc12 | .
CCOC(=O)c1c(N)n(-c2ccc(C)cc2)c2nc3ccccc3nc12 | .
CCOC(Cc1nnc(SCC(=O)c2cccc(C(F)(F)F)c2)n1C)OCC | .
SMILES | Dicer inh
c1ccc(-c2cn3nc(-c4cccs4)sc3n2)cc1 | .
COc1ccc(OC)c([N+](=O)[O-])c1N1CCOCC1 | .
CCOc1cc(C)c(S(=O)(=O)Nc2cccnc2)cc1C | .
CCOc1ccc(C2Nc3ccc4ncccc4c3C3=C2C(=O)CCC3)cc1 (stereo not given) | .
CC1=C(C(=O)OC2CCCCC2)C(c2coc3ccc(C)cc3c2=O)C2=C(CC(C)(C)CC2=O)N1 (stereo not given) | .
CC(C)(C)c1ccc(OCCS(=O)(=O)c2nc3ccccc3[nH]2)cc1 | .
Cc1cc(S(=O)(=O)Nc2cccc(F)c2)c(C)c(S(=O)(=O)c2ccccc2)c1 | .
O=C(O)CS/C(=N\S(=O)(=O)c1ccccc1)Nc1cccc(Cl)c1 | .
O=C(O)CSc1ccc(C(F)(F)F)cn1 | .
O=c1oc(-c2ccccc2)nc2c1oc1ccc(Cl)cc12 | .
CCCCCCn1c(NCc2cccs2)nc2ccccc21 | .
O=C1ON=C(c2ccccc2)/C1=C/c1ccc(Cl)cc1Cl | .
CCOC(=O)c1cc2cccc([N+](=O)[O-])c2[nH]1 | .
O=C(CCSc1nc(-c2ccco2)cc(C(F)(F)F)n1)Nc1ccccc1 | .
C#CCN1C(=O)C(O)(CC(=O)c2c(C)cc(C)cc2C)c2ccccc21 (stereo not given) | 4.3
CC1(C)CC(=O)C2=C(C1)Nc1cc3c(cc1C2c1ccc(Cl)cc1)OCO3 (stereo not given) | .
O=S(=O)(CCN(Cc1cccs1)C(=S)Nc1cccc(F)c1)c1ccc(Cl)cc1 | .
Cc1ccc(S(=O)(=O)C(CC(=O)c2ccco2)c2ccc(Cl)cc2)cc1 (stereo not given) | .
CN(C)/C=C1\SC(=O)N(c2ccccc2)C1=O | .
Cc1nn2c(=O)c(NC(=O)c3ccc(F)cc3)cnc2s1 | .
O=C(CSc1nc2ccccc2nc1N1CCCCC1)NCC1CCCO1 (stereo not given) | 3.11
CCC(C)NC(=O)CN1C(=O)c2ccccc2S1(=O)=O (stereo not given) | .
CC(C)S(=O)(=O)c1cscc1NS(=O)(=O)c1ccc(Cl)cc1 | .
Cc1cc(C)c(NC(=S)NCc2csc3ccccc23)c(C)c1 | .
COc1ncccc1C(=O)NC(CCSC)C(=O)O (stereo not given) | .
SMILES | Dicer inh
Cc1cc(Oc2ccc(=O)n(C)n2)nc(SCC(N)=O)n1 | .
CCCC(=O)N1c2ccc(C)cc2C(=C2SC(C(=O)OC)=C(C(=O)OC)S2)C(=S)C1(C)C | .
O=C(Cn1c(=O)oc2cccnc21)Nc1ccccc1 | .
CC(=O)NC1CCN(C(=S)Nc2ccc(Cl)cc2C)CC1 | .
O=S(=O)(c1ccccc1)c1csc(S(=O)(=O)N2CCCN(c3c(Cl)cncc3Cl)CC2)c1 | .
COc1ccc(NC(=O)C2C3C=CC(O3)C2C(=O)O)c(OC)c1 (stereo not given) | .
Cc1ccc2c(c1)c1c(n2CC(O)CNCc2ccco2)CCCC1 (stereo not given) | 5
CCc1ccc(CN(C(=O)c2oc3ccccc3c2C)C2CCS(=O)(=O)C2)cc1 (stereo not given) | 3.6
